Inconclusive results are not listed. Calls of active or inactive are those of the source.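 Rule for the calls, unless noted: active = viability at or below 10% of carrier control in both of two separate runs; inconclusive = viability at or below 10% in only one of the two runs; inactive = the rest.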
Legend:
[1] = Her2 expression decrease, cell viability multiplex – SKBR3 breast tumor cells, AlphaScreen, ATP viability, primary screen (AID 461;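 active = Her2 level under about 52% in both replicate screens, with viability over 70% of control, limit read from the data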;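 for Her2 level: lower value means less Her2 protein in the cells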;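 for viability: percent of carrier control wells set as 100% viability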); conditions: SKBR3 Her2 protein level, 18-24 h, measured here: SKBR3 viability, ATP luminescence, at 10 µM
[2] = target: Receptor tyrosine-protein kinase erbB-2 (Homo sapiens) (UniProt P04626); assay: as above; conditions: 18-24 h, at 10 µM, stronger effect = lower value
Chain of Receptor tyrosine-protein kinase erbB-2 (Homo sapiens) (P04626 whole entry, looked up): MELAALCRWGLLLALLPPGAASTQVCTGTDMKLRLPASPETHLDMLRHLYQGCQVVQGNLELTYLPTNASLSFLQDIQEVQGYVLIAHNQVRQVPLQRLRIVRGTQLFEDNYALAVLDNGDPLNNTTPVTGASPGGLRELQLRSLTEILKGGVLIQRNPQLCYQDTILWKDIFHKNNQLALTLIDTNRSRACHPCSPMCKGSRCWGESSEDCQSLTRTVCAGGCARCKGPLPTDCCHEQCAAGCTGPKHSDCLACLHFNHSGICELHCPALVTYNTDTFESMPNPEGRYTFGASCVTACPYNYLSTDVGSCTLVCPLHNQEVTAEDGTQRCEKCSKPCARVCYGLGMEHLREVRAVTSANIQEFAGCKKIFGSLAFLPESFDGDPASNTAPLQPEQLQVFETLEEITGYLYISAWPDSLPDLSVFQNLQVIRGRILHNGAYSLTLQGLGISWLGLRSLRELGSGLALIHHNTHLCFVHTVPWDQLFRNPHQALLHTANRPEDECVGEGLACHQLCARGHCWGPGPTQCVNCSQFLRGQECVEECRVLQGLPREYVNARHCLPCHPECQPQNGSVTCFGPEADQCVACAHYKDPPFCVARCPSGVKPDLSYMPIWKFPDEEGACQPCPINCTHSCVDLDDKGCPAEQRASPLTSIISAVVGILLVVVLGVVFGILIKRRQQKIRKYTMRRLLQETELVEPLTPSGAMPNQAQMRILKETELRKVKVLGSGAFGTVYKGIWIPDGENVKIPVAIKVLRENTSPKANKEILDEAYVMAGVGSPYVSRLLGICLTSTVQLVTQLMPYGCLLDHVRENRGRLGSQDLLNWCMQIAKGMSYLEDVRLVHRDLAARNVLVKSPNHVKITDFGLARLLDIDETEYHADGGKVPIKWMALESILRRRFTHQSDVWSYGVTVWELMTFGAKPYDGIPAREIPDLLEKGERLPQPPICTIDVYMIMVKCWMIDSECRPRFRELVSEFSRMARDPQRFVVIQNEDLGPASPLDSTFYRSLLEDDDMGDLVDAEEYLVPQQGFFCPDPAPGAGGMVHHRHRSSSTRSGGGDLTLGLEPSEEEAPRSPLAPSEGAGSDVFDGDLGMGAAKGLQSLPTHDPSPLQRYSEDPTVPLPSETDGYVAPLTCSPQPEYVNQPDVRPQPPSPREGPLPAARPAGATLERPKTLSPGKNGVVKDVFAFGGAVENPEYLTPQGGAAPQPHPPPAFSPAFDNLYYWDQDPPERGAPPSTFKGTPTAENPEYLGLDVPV

[3] = reduced viability of SK-BR-3 breast cancer cells – cell-based, 24 h, human, pilot screen (AID 572); conditions: SK-BR-3 viability, CellTiter-Glo luminescence, at 10 µM, stronger effect = lower value;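 note: compound exposure lasted between 18 and 24 h rather than exactly 24 h; 100% = carrier-treated control wells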
[4] = HUVEC growth inhibition – cell-based, human, primary screen (AID 575;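 active = viability at or below 30% in both replicate assays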;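 note: 100% = median of untreated cell wells with 0.1% DMSO on each plate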); conditions: HUVEC proliferation, CellTiter-Glo luminescence, 72 h; at 10 µM; stronger effect = lower value
[5] = H69AR cell proliferation blockers – human, duplicate replicates, primary screen (AID 580;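 active = viability at or under a set limit in both replicates, limit being median viability minus 3 SD, cut at about 48% in these data, passing the limit was not always enough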;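 note: 100% = mean luminescence of untreated wells and 0% = no signal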); conditions: H69AR lung tumor cells viability, ATP luminescence, 72 h; at 10 µM; stronger effect = lower value
[6] = MRP1 drug-resistance reversers in H69AR cells – cell-based, doxorubicin co-treatment, pilot screen (AID 601;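 active = viability loss from added drug above about 55%, and viability with drug at most 40%, in both replicates, limit read from the data, passing the limit was not always enough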); conditions: CellTiter-Glo, 72 h, at 10 µM; for differential viability (reversal): stronger effect = higher value
[7] = yeast transport mutant growth inhibition pilot in 384-well plates, post-Golgi transport modulator project (AID 636; in the data active = inhibition above about 31%); conditions: absorbance 615 nm, about 18 h, stronger effect = higher value
[8] = growth suppression of yeast trafficking mutant, preliminary HTS, modulators of trafficking downstream of Golgi apparatus project, 1536-format plate, OD 615 nm (AID 637; in the data active = inhibition above about 30%); conditions: yeast transport mutant growth, absorbance 615 nm, 18 h; stronger effect = higher value
[9] = S. cerevisiae growth inhibition in permissive medium (OD615), pilot counter-assay for S. cerevisiae lifespan shortening project, permissive growth control (AID 705;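 active = growth inhibition above 25% in both replicates, a cutoff set 3 SD above the mean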); conditions: OD615, 24 h, at 10 µM, stronger effect = higher value
[10] = S. cerevisiae growth inhibition in restrictive medium, OD615, pilot screen, restrictive growth control, yeast lifespan reduction project (AID 706;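 active = growth inhibition above a set limit, 3 SD over mean compound inhibition, in both replicates, cut at about 43% in these data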;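 note: modified DeaD lifespan yeast strain shifted to restrictive glucose medium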); conditions: OD615, 48 h, at 10 µM, stronger effect = higher value
[11] = doxorubicin toxicity protection in MRP-1 cells – H69AR cells, CellTiter-Glo, duplicate, MRP-1 activator project, pilot screen (AID 807;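 active = viability increase at or above a cutoff of the median across tested compounds plus 3 SD, cut at about 8.5% in these data, passing the limit was not always enough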;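 note: compound pretreatment 18-22 h then 72 h combined with doxorubicin; 0% = doxorubicin alone and 100% = vehicle without doxorubicin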); conditions: H69AR viability with doxorubicin, CellTiter-Glo luminescence; at 10 µM; stronger effect = higher value
[12] = viability of HCT116 without oncogenic beta-catenin – human colon tumor cells, pilot screen (AID 823;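 active = cell viability at or below a set limit in both duplicate runs, the limit being the all-compound median minus 4 SD, cut at about 23% in these data, passing the limit was not always enough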;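 note: 0% = wells killed by 20 µM Hyamine and 100% = untreated DMSO cell wells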); conditions: HCT116 beta-catenin knockout viability, CellTiter-Glo, 60 h; at 10 µM; stronger effect = lower value
[13] = viability of PTEN-null HCT116 cells – cell-based, HCT116 clonal line, CellTiter-Glo, pilot screen (AID 824;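 active = viability at or below 27.92% in each of two runs, the all-compound median minus 4 SD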;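 note: 0% = 20 µM Hyamine control and 100% = vehicle cell control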); conditions: HCT116 PTEN-deleted viability, 60 h, at 10 µM, stronger effect = lower value
[14] = RAM pathway blockade in budding yeast – dse1pr::URA3 reporter, 5-FOA selection, pilot screen (AID 869;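 active = inhibition over a set limit, the all-compound mean plus 3 SD, in both replicate runs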;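 note: 0% = DMSO wells with no growth and 100% = 10 µM 1-NA-PP1 with full growth; RAM network block rescues cells from 5-FOA so hits raise OD615 growth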); conditions: S. cerevisiae dse1pr::URA3 5-FOA growth, OD615, 2 d; at 10 µM; stronger effect = higher value; strain carries analog-sensitive mutant Cbk1 kinase
[15] = RAM signaling pathway blockade in yeast – S. cerevisiae, Pdr1DBD-CYC8 efflux-inhibited sensitized strain, primary screen (AID 1298;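 active = RAM network inhibition above 8.4% in each of two replicates, 3 SD over the compound average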;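 note: 0% = DMSO untreated cells without growth and 100% = 10 µM 1-NA-PP1 full growth; higher means more yeast growth rescued from 5-FOA killing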); conditions: S. cerevisiae cbk1-as DSE1-URA3 strain, 5-FOA growth OD615, 2 d; at 50 µM; stronger effect = higher value
[16] = H69AR cells + 2 uM doxorubicin, measured here: viability with 2 uM doxorubicin, stronger effect = lower value
[17] = H69AR cells, compound alone cytotoxicity

Row | SMILES | viability [1] [%] | Her2 level [2] | viability [3] | viability [4] | viability [5] | differential viability (reversal) ([6]; H69AR cells + 2 uM doxorubicin) | viability [6, 16] [%] | viability [6, 17] [%] | inhibition [7] | inhibition [8] | growth inhibition [9] | growth inhibition [10] | viability increase [11] | viability [12] | viability [13] | inhibition [14] | RAM network inhibition [15]
1 | COCCCNC(=O)Cn1cc2c(n1)CCC(C)C2 (stereo not drawn) | 112 | 100% (inactive) | 112% (inactive) | 90.5% (inactive) | 90.1% (inactive) | -1.69% (inactive) | 91.8 | 90.1 | 0% (inactive) | 0.17% (inactive) | -1.62% (inactive) | 5.27% (inactive) | 0.05% (inactive) | 104% (inactive) | 102% (inactive) | 1.82% (inactive) | -0.72% (inactive)
2 | O=C(CSc1nnnn1-c1ccccc1Cl)Nc1ccc2c(c1)OCCO2 | 91.5 | 96% (inactive) | 91.5% (inactive) | 101% (inactive) | 77.2% (inactive) | -7.98% (inactive) | 85.2 | 77.2 | -0.4% (inactive) | 4.33% (inactive) | 1.69% (inactive) | 3.15% (inactive) | 1.44% (inactive) | 99.4% (inactive) | 87.5% (inactive) | 2.22% (inactive) | 5.58% (inactive)
3 | COc1ccc(OC)c(C2=NOC(C(=O)Nc3cc(C)nn3-c3ccccc3)C2)c1 (stereo not drawn) | 86.5 | 106% (inactive) | 86.5% (inactive) | 114% (inactive) | 95.2% (inactive) | 9.74% (inactive) | 85.5 | 95.2 | -2.56% (inactive) | -0.33% (inactive) | -7.35% (inactive) | -4.62% (inactive) | 0.16% (inactive) | 94.2% (inactive) | 94.9% (inactive) | 1.83% (inactive) | 7.22% (inactive)
4 | Cc1nc2sc(C(c3cccs3)N3CCC(C(N)=O)CC3)c(O)n2n1 (stereo not drawn) | 92.5 | 128% (inactive) | 92.5% (inactive) | 100% (inactive) | 91.8% (inactive) | -4.42% (inactive) | 96.2 | 91.8 | -3.73% (inactive) | -1% (inactive) | -0.435% (inactive) | 3.77% (inactive) | -0.3% (inactive) | 101% (inactive) | 94.2% (inactive) | 0.69% (inactive) | 4.12% (inactive)
5 | Oc1ccccc1-c1nnc(COc2ccc(Cl)cc2Cl)o1 | 96 | 97.5% (inactive) | 96% (inactive) | 101% (inactive) | 63.3% (inactive) | -12.9% (inactive) | 76.1 | 63.3 | -8.8% (inactive) | 0.5% (inactive) | -10.2% (inactive) | -11.7% (inactive) | -1.77% (inactive) | 92.3% (inactive) | 86.6% (inactive) | 1.82% (inactive) | 7.07% (inactive)
6 | O=C(CSc1nnc(Cn2c(=O)sc3ccccc32)n1-c1ccccc1)NCC1CCCO1 (stereo not drawn) | 80.5 | 108% (inactive) | 80.5% (inactive) | 82.3% (inactive) | 99.8% (inactive) | 12.6% (inactive) | 87.2 | 99.8 | -1.92% (inactive) | 0.83% (inactive) | -4.79% (inactive) | 10.2% (inactive) | -2.08% (inactive) | 99.1% (inactive) | 98.6% (inactive) | 1.41% (inactive) | 0.47% (inactive)
7 | CCc1ccc(N2CC34C=CC(O3)C(C(=O)OC)C4C2=O)cc1 (stereo not drawn) | 102 | 104% (inactive) | 102% (inactive) | 96.7% (inactive) | 94.2% (inactive) | 12% (inactive) | 82.2 | 94.2 | -2.8% (inactive) | -1.17% (inactive) | -6.25% (inactive) | 3.24% (inactive) | 0.55% (inactive) | 102% (inactive) | 99.7% (inactive) | 0.255% (inactive) | 0.11% (inactive)
8 | CC(=O)NCc1nc2ccccc2n1C(C)C | 104 | 108% (inactive) | 104% (inactive) | 84.2% (inactive) | 92.3% (inactive) | 10% (inactive) | 82.3 | 92.3 | -4.93% (inactive) | -4.83% (inactive) | -13.7% (inactive) | -29.9% (inactive) | -0.81% (inactive) | 105% (inactive) | 95.5% (inactive) | 0.84% (inactive) | 3.6% (inactive)
9 | COc1ccc(C/C(N)=N/n2cnnc2)cc1Cl | 94 | 100% (inactive) | 94% (inactive) | 103% (inactive) | 102% (inactive) | 2.52% (inactive) | 99.4 | 102 | -2.21% (inactive) | -0.83% (inactive) | -9.88% (inactive) | -12% (inactive) | -0.81% (inactive) | 95.7% (inactive) | 99.8% (inactive) | 1.04% (inactive) | 2.47% (inactive)
10 | COc1ccccc1-n1c(=O)[nH]c2c(C(N)=O)nc(CC(C)C)nc21 | 81 | 109% (inactive) | 81% (inactive) | 96.8% (inactive) | 80.4% (inactive) | -12.7% (inactive) | 93 | 80.4 | -2.93% (inactive) | -2.17% (inactive) | -15.9% (inactive) | -13.4% (inactive) | -2.94% (inactive) | 97.9% (inactive) | 99.5% (inactive) | 1.01% (inactive) | 2.83% (inactive)
11 | CCN(CCNC(=O)C1CCN(S(=O)(=O)c2cccc3cccnc23)CC1)c1ccccc1 | 87 | 84.5% (inactive) | 87% (inactive) | 79.7% (inactive) | 98.3% (inactive) | -2.15% (inactive) | 100 | 98.3 | -1.33% (inactive) | 20.5% (inactive) | -5.29% (inactive) | 8.53% (inactive) | 1.51% (inactive) | 94.4% (inactive) | 82.9% (inactive) | 0.21% (inactive) | 5.91% (inactive)
12 | CCCC(=O)Nc1nc2ccc(S(N)(=O)=O)cc2s1 | 88 | 98% (inactive) | 88% (inactive) | 90% (inactive) | 106% (inactive) | 34.3% (inactive) | 71.4 | 106 | -3.33% (inactive) | 6.33% (inactive) | -4% (inactive) | -0.595% (inactive) | -1.78% (inactive) | 99.4% (inactive) | 90.5% (inactive) | 0.465% (inactive) | -0.2% (inactive)
13 | Cc1nc2ccc(S(=O)(=O)NC(C(=O)N3CCCC3)C(C)C)cc2s1 (stereo not drawn) | 88.5 | 106% (inactive) | 88.5% (inactive) | 111% (inactive) | 97.3% (inactive) | 17.8% (inactive) | 79.5 | 97.3 | -1.92% (inactive) | -0.5% (inactive) | 3.5% (inactive) | 11.5% (inactive) | -2.03% (inactive) | 92.2% (inactive) | 91.2% (inactive) | 2.62% (inactive) | 0.27% (inactive)
14 | Cc1c(Cl)cccc1NC(=O)CCN1CCCCC1 | 100 | 92% (inactive) | 100% (inactive) | 100% (inactive) | 101% (inactive) | 6% (inactive) | 94.9 | 101 | -2.8% (inactive) | 0.16% (inactive) | -7.21% (inactive) | 2.33% (inactive) | -1.01% (inactive) | 100% (inactive) | 96.4% (inactive) | 0.655% (inactive) | 4.96% (inactive)
15 | Cc1ccccc1NC(=O)C1CCCN(S(=O)(=O)c2cccc3cccnc23)C1 (stereo not drawn) | 90.5 | 96.5% (inactive) | 90.5% (inactive) | 94.6% (inactive) | 93.2% (inactive) | 0.99% (inactive) | 92.2 | 93.2 | -1.73% (inactive) | -5.25% (inactive) | -13.1% (inactive) | -16.6% (inactive) | -2.23% (inactive) | 82.1% (inactive) | 81.2% (inactive) | 3.01% (inactive) | 1.93% (inactive)
16 | CCCCCn1c(=O)[nH]c2cc(C(=O)NCCN3CCOCC3)ccc2c1=O | 99.5 | 88% (inactive) | 99.5% (inactive) | 114% (inactive) | 105% (inactive) | 16.1% (inactive) | 88.5 | 105 | -7.03% (inactive) | 0.33% (inactive) | -26.4% (inactive) | -10.6% (inactive) | -0.3% (inactive) | 92.5% (inactive) | 87.9% (inactive) | 1.83% (inactive) | 5.23% (inactive)
17 | COc1ccc(S(=O)(=O)N(C)C2CCN(C)CC2)cc1 | 108 | 98% (inactive) | 108% (inactive) | 93.2% (inactive) | 93.4% (inactive) | 11.1% (inactive) | 82.3 | 93.4 | -4.8% (inactive) | -2% (inactive) | -6.05% (inactive) | -10.2% (inactive) | -3.82% (inactive) | 100% (inactive) | 96.9% (inactive) | 0.835% (inactive) | 5.99% (inactive)
18 | CCOCCCNC(=O)Cn1ncc2c(=O)oc3ccccc3c21 | 95 | 98% (inactive) | 95% (inactive) | 81.5% (inactive) | 90.5% (inactive) | -3.42% (inactive) | 93.9 | 90.5 | 1.79% (inactive) | -2.83% (inactive) | 7.44% (inactive) | 15.2% (inactive) | -0.6% (inactive) | 101% (inactive) | 94.3% (inactive) | -0.73% (inactive) | 1.15% (inactive)
19 | COc1cc(C(=O)Nc2cccc(-c3nncn3C)c2)cc(OC)c1OC | 102 | 110% (inactive) | 102% (inactive) | 101% (inactive) | 89% (inactive) | 7.79% (inactive) | 81.2 | 89 | -2.31% (inactive) | -5.5% (inactive) | 2.38% (inactive) | 4.63% (inactive) | -1.76% (inactive) | 91.4% (inactive) | 104% (inactive) | 0.045% (inactive) | 1.54% (inactive)
